{"source": "the supplement of paper PMC10981050", "note": "Where a name gives a salt, the structure may show the parent alone.", "data": [{"tested_on": "K562", "assay": "cell viability relative to vehicle control; higher = less cytotoxic", "settings": "10 µM; SRSF2 genotype: SRSF2 wt/wt", "in_short": "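Mutant clones made by CRISPR editing and their isogenic wild-type counterparts, from four leukaemia lines, were exposed to a single 10 µM dose of each library compound for 48 h. The supernatant was then removed and CellTiter-Glo luminescence was read. Viability was reported as percent of the on-plate vehicle control.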", "units": {"cell viability": "%"}, "values": [{"molecule": "C/C(=C\\c1csc(C)n1)[C@@H]1C[C@@H]2O[C@@H]2CCC[C@H](C)[C@H](O)[C@@H](C)C(=O)C(C)(C)[C@@H](O)CC(=O)O1", "note": "[Epothilone A]", "cell viability": 32.5}, {"molecule": "C[C@]12C=CC(=O)C=C1CC[C@@H]1[C@@H]2CC[C@@]2(C)[C@H]1CC[C@]2(C)O", "note": "[Methandrostenolone]", "cell viability": 102}, {"molecule": "C#C[C@]1(O)C=C[C@H]2[C@@H]3CCC4=CC(=O)CC[C@@H]4[C@H]3CC[C@@]21CC", "note": "[Gestodene]", "cell viability": 95.4}, {"molecule": "C/C=C\\c1cc(OC)c(OC)cc1OC", "note": "[Beta-Asarone]", "cell viability": 104}, {"molecule": "Cc1c(N)nc(C(CC(N)=O)NCC(N)C(N)=O)nc1C(=O)NC(C(=O)NC(C)C(O)C(C)C(=O)NC(C(=O)NCCc1nc(-c2nc(C(=O)NCCC[S+](C)C)cs2)cs1)C(C)O)C(O[C@@H]1O[C@@H](CO)[C@@H](O)[C@H](O)[C@@H]1O[C@H]1O[C@H](CO)[C@@H](O)[C@H](OC(N)=O)[C@@H]1O)c1cnc[nH]1", "note": "(stereo partly specified) [Bleomycin sulfate]", "cell viability": 69.7}, {"molecule": "Cc1cccc(C(C)c2c[nH]cn2)c1C", "note": "(stereo unspecified) [Medetomidine HCl]", "cell viability": 95.1}, {"molecule": "CCC1(c2ccc(N)cc2)CCC(=O)NC1=O", "note": "(stereo unspecified) [Aminoglutethimide (Cytadren)]", "cell viability": 110}, {"molecule": "COc1cc2c(cc1O)CC1NCCc3cc(OC)c(O)c-2c31", "note": "(stereo unspecified) [Norisoboldine]", "cell viability": 105}, {"molecule": "Cc1cccc(Cc2c[nH]cn2)c1C", "note": "[Detomidine HCl]", "cell viability": 96.5}, {"molecule": "COC1=C[C@@H]2[C@@H]3Cc4ccc(OC)c(O)c4[C@]2(CCN3C)CC1=O", "note": "[Sinomenine hydrochloride]", "cell viability": 97.9}, {"molecule": "CC(C)=CCCC(C)(O)C1CCC2(C)C1C(O)CC1C3(C)CCC(O)C(C)(C)C3C(OC3OC(CO)C(O)C(O)C3O)CC12C", "note": "[(20R)-Ginsenoside Rh1]", "cell viability": 103}, {"molecule": "CN(C)C(=O)Oc1ccc[n+](C)c1", "note": "[Pyridostigmine Bromide (Mestinon)]", "cell viability": 95.9}, {"molecule": "C=CC1CN2CCC1CC2C(O)c1ccnc2ccccc12", "note": "(stereo unspecified) [Cinchonine.cdx]", "cell viability": 102}, {"molecule": "CC[C@@H]1CN2CC[C@@]3(C(=O)Nc4ccccc43)[C@@H]2C[C@@H]1/C(=C\\OC)C(=O)OC", "note": "[Corynoxine]", "cell viability": 97.9}, {"molecule": "C[C@@]12C[C@@H](c3ccoc3)OC(=O)[C@@H]1CC[C@]1(C)[C@H]2[C@@H]2C=C[C@@]1(O)C(=O)O2", "note": "[Columbin]", "cell viability": 102}, {"molecule": "Nc1nc(N)nc(N)n1", "note": "[Melamine]", "cell viability": 90}, {"molecule": "O=C(/C=C/c1ccccc1)OC[C@H]1O[C@@H](O[C@@H]2OC=C[C@H]3[C@H](O)[C@@H]4O[C@]4(CO)[C@@H]23)[C@H](O)[C@@H](O)[C@@H]1O", "note": "[Picroside I]", "cell viability": 105}, {"molecule": "Cc1cccc(C)c1NC1=NCCCS1", "note": "[Xylazine HCl]", "cell viability": 82.8}, {"molecule": "c1ccc2c(c1)[I+]c1ccccc1-2", "note": "[Diphenyleneiodonium chloride (DPI)]", "cell viability": 25}, {"molecule": "CC(=O)OC12COC1CC(O)C1(C)C(=O)C(O)C3=C(C)C(O)CC(O)(C(OC(=O)c4ccccc4)C21)C3(C)C", "note": "(stereo unspecified) [10-DAB (10-Deacetylbaccatin)]", "cell viability": 103}, {"molecule": "COC(=O)C[C@](O)(CCC(C)(C)O)C(=O)O[C@@H]1C(OC)=C[C@]23CCCN2CCc2cc4c(cc2[C@H]13)OCO4", "note": "[Harringtonine]", "cell viability": 20.6}, {"molecule": "c1c2c(cc3c1OCO3)-c1cc3ccc4c(c3c[n+]1CC2)OCO4", "note": "[Coptisine chloride]", "cell viability": 84.2}, {"molecule": "O=S(=O)(CC1CS1)c1ccc(Oc2ccccc2)cc1", "note": "(stereo unspecified)", "cell viability": 92.2}, {"molecule": "CC(NC(C)(C)C)C(=O)c1cccc(Cl)c1", "note": "(stereo unspecified) [Amfebutamone (Bupropion) HCl]", "cell viability": 95.6}, {"molecule": "O=C1CCC[C@@H]2[C@H]3CCCN4CCC[C@@H](CN12)[C@@H]34", "note": "[Matrine ((+)-Matrine)]", "cell viability": 102}, {"molecule": "C=C[C@H]1CN2CC[C@H]1C[C@H]2[C@H](O)c1ccnc2ccccc12", "note": "[Cinchonidine]", "cell viability": 94.8}, {"molecule": "Cn1cc(C2=C(c3cn(C4CCN(Cc5ccccn5)CC4)c4ccccc34)C(=O)NC2=O)c2ccccc21", "cell viability": 91.3}, {"molecule": "O=C(O)CNC(=O)c1c(O)c2ccccc2n(Cc2ccccc2)c1=O", "cell viability": 101}, {"molecule": "O=c1[nH]c2ccc(Cl)cc2c(N[C@@H]2CN3CCC2CC3)c1-c1nc2ccccc2[nH]1", "cell viability": 0.48}, {"molecule": "NCC(O)c1ccc(O)cc1", "note": "(racemic) [(+,-)-Octopamine HCl]", "cell viability": 97.6}, {"molecule": "C=C1[C@H]2C[C@@]3([C@@H]1O)[C@@H](CC2=O)[C@]12[C@@H]4C[C@H]3[C@H]1N(CC)C[C@]4(C)CC[C@@H]2O", "note": "[Songorine]", "cell viability": 101}]}]}
